Screening results from PubChem.
IDH1 R132H inh: qHTS for Inhibitors of mutant isocitrate dehydrogenase 1 (IDH1): qHTS; IDH1-R132H enzyme, NADPH consumption, diaphorase/resazurin fluorescence; 390,000 compounds, 0.093% hits; Isocitrate dehydrogenase [NADP] cytoplasmic (Homo sapiens), O75874; Potency, µM (titrated, usually from 76.6 µM), inactives show top-dose activity change, negative = inhibition, most hits filed as inhibitors; also: potency is read from the fitted curve at half-maximal effect; % is scaled to controls: 0 for no effect and ±100 for the full control effect; nearly all actives have a fitted effect of over 65% in size
Target sequence (O75874 whole entry R132H, stated change not applied): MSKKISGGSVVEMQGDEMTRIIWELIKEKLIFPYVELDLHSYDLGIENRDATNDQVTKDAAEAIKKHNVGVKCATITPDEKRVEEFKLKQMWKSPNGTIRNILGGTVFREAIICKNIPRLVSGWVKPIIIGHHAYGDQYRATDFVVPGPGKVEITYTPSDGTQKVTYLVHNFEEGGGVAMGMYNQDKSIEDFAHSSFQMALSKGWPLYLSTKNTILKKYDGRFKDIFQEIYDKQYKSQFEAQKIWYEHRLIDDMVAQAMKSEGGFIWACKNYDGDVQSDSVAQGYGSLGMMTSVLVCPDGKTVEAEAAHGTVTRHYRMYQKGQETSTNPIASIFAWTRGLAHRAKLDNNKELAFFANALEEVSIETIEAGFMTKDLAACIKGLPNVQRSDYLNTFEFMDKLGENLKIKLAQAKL
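IDH1-R132H (0.5 ug/mL dispensed) in pH 7.5 Tris buffer was preincubated 30 min with compound, then given a substrate mix of 0.016 mM NADPH and 2 mM alpha-KG for 80 min at room temperature; remaining NADPH was read by diaphorase/resazurin fluorescence.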
TGFb SMAD3 inh: qHTS for Inhibitors of TGF-b; HepG2 CAGA-GFP TGF-b/SMAD3 reporter, GFP fluorescence, 18 h; TGF-beta stimulated, 500 pg/mL final; 410,000 compounds, 1.2% hits; Potency, µM (titrated, usually from 46.1 µM), without a hit: at the top dose activity, negative = inhibition, most hits filed as inhibitors; also: potency is read from the fitted curve at half-maximal effect; % is scaled to controls: 0 for no effect and ±100 for the full control effect; nearly all actives have a fitted effect of over 65% in size
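Using HEPG2 CAGA-GFP reporter cells at 1000 cells/well, we pinned test compounds, stimulated with recombinant TGF-beta (500 pg/mL final) and measured total well GFP after 18 h.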
ATXN2 expr inh: Primary qHTS for Inhibitors of ATXN expression; HEK-293 ATXN2-luciferase reporter, luminescence, 24 h; Potency, µM (titrated, usually from 57 µM), without a hit: top-dose activity change, negative = inhibition, actives largely listed as inhibitors; 360,000 compounds, 0.72% hits; AID 1745845, 2022; also: potency is read from the fitted curve at half-maximal effect; % is scaled to controls: 0 for no effect and ±100 for the full control effect; nearly all actives have a fitted effect of over 55% in size
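ATXN2-luciferase reporter cells (luciferase flanked by upstream and downstream ATXN2 gene portions) were treated 24 h at 37 °C with compounds at up to 57 uM. SteadyGlo luminescence gave expression; GF-AFC fluorescence gave viability.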
LDHA block: qHTS assay for inhibitors of human lactate dehydrogenase; activity change, % (values are at about 110 or 230 µM); AID 1347041, 2019; purified LDHA, NADH/diaphorase-resazurin fluorescence; active compounds read low; 480,000 compounds, 0.15% hits; L-lactate dehydrogenase A chain (Homo sapiens), P00338; in the data active = activity change below about -30%; inconclusive = mostly about -25% to -30%;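 also: plate controls were DMSO wells for no effect and wells without enzyme for full effect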
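Resorufin fluorescence (ex540/em590), read at 0 and 20 min after diaphorase/resazurin addition, reports the NADH left after a 5 min room-temperature reaction of 2 nM human LDH5 with 0.06 mM NADH and 0.2 mM pyruvate.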
HepG2 viability: qHTS for Inhibitors of TGF-b: Cytotox Counterscreen. Potency, µM (titrated, usually from 46.1 µM), inactives show at the top dose activity change, negative = cytotoxicity, hits mostly cytotoxic. HepG2 CAGA-GFP viability, ATP luminescence, 18 h. AID 588856, 2011. 410,000 compounds, 0.76% hits; also: potency is read from the fitted curve at half-maximal effect
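CellTiter-Glo luminescence gave cytotoxicity after 18 hours at 37 degrees C. The cells were HepG2 CAGA-GFP in 1% FBS DMEM, stimulated with 500 pg/mL TGF-beta after compound addition. %Activity was normalised to no-cell wells (complete cell-killing) and DMSO (no toxicity), and curves were fitted and classified.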
S2 tox: Viability Counterscreen for Primary qHTS for Inhibitors of ATXN expression | S2 cells (HEK-293 line with an ATXN2-luciferase reporter) viability, CellTiter-Fluor protease fluorescence, 24 h | Potency, µM (top dose mostly 56.7 µM), usual class: cytotoxic | 400,000 compounds, 0.49% hits | AID 651635, 2014; also: potency is read from the fitted curve at half-maximal effect; nearly all actives have a fitted effect of over 40% in size
* marks the source's active call; other numbers are inactive results; i = inactive; ? = inconclusive; nt = no result given; ! = not active in a repeat. An excerpt weighted towards active compounds, which were near 2.2% of everything screened. Unless noted, calls follow the shape of the dose curve; as a rule, active = well fitted curve in the direction sought with a large enough effect; inconclusive = small, poorly fitted or top-dose-only effect, or another doubt; inactive = no such curve, though single readings can be large; an effect the other way counts as inactive or inconclusive.

SMILES	IDH1 R132H inh	TGFb SMAD3 inh	ATXN2 expr inh	LDHA block	HepG2 viability	S2 tox
CCc1cccc(NC(=O)C2CCN(S(=O)(=O)c3ccc4c(c3)CC(C)N4C(C)=O)CC2)c1 (centres undefined)	1%	-31%	?	-7	-32%	i
CCN(CC)S(=O)(=O)c1ccc(N/N=C(\C)c2ccc(OC)cc2O)nc1	9%	8.9µM*	nt	-6	-63%	i
Cc1cccc(NC(=O)c2nc(S(C)(=O)=O)ncc2Cl)c1	7%	7.9µM*	?	-4	20µM*	?
Cc1ccc(CCNC(=O)c2ccc(CS(=O)(=O)Cc3ccccc3F)o2)cc1	6%	-36%	-13%	-3	-16%	?
O=C(CNc1ccccc1)N/N=C/c1ccc([N+](=O)[O-])o1	6%	?	?	0	11µM*	i
O=[N+]([O-])c1cccc(NC(=S)NCc2ccncc2)c1	-2%	-7%	-11%	17	-17%	?
CCOc1ccccc1NC(=O)c1c(NCc2cccs2)sc2c1CCCCC2	34%	18µM*	?	-3	-48%	?
CCCCCCCCCCCC[N+](C)(C)Cc1ccccc1	nt	nt	25µM*	nt	nt	32µM*
Nc1ccc(-c2nc3ccc(C(=O)O)cc3s2)cc1	1%	13%	1.4µM*	-7	-3%	i
CCOc1ccc(C(C)NC(=O)Cc2ccccc2)cc1OCC (centres undefined)	3%	-16%	2%	-6	-8%	i
CCOc1ccccc1C(=O)Nc1ccc2nc(N3CCN(c4ncccn4)CC3)cc(C)c2c1	3%	0%	14µM*	-3	-25%	?
Cc1ccc(S(=O)(=O)c2c(N)n(CCC(C)C)c3nc4ccccc4nc23)cc1	4%	?	?	6	-66%	?
CN1CCN(C(=O)CCCN2C(=O)/C(=C/c3cccc(Br)c3)SC2=S)CC1	0%	?	?	15	-27%	11µM*
COc1cc(C2C(C(=O)Nc3ccccc3C)=C(C)Nc3nc(SCc4cc(C)ccc4C)nn32)ccc1O (centres undefined)	-10%	10µM*	nt	-5	7.1µM*	nt
N#CC(c1nc2ccccc2nc1N1CCCC1)S(=O)(=O)c1ccccc1 (centres undefined)	-5%	-14%	-2%	8	-22%	?
CCc1nc2ccc(C(=O)N3CCN(S(=O)(=O)CC)CC3)cn2c1N(CCC(C)C)CCN(C)C	nt	4%	-1%	-4	-20%	i
CC(C(=O)NCc1ccccc1F)n1ccc2cc(S(=O)(=O)N3CCCC3)ccc21 (centres undefined)	-15%	1%	-18%	-3	-21%	?
COc1ccc(Nc2cc(C(=O)NCCCN(C)C3CCCCC3)c3ccccc3n2)c(OC)c1	0%	?	-37%	-3	-75%	32µM*
CN(C)S(=O)(=O)c1ccc(NC(=O)CN2CCC(Cc3ccccc3)CC2)cc1	-2%	-2%	nt	-1	-29%	?
CCCC(C)C1c2c(c(C)c(C)oc2=O)Oc2c(C)c(C)oc(=O)c21 (centres undefined)	-6%	?	?	-1	-2%	i
O=C(NC(c1ccccc1)c1ccc2ccccc2n1)C1CCN(Cc2ccc(Cl)c(Cl)c2)CC1 (centres undefined)	nt	?	?	-8	-29%	i
CSc1ccccc1NC(=O)CN1c2ccccc2CC1C (centres undefined)	0%	-13%	-4%	4	-10%	i
CC1(C)CC(=O)C2=C(C1)N(c1cccnc1)C(N)=C(C#N)C2c1cccs1 (centres undefined)	3%	2%	-2%	6	30%	i
